Results filed as inconclusive are left out. Activity calls are given as the source filed them. How the source made its calls: active means hit-call score of the fitted dose curve at least 0.9, where 1 is the maximum; inconclusive means response in the unintended direction; inactive means score below 0.9.
Molecular target: Oxysterols receptor LXR-beta (Homo sapiens) (UniProt P55055)
Experiment: ATG_LXRb_TRANS: Attagene TRANS-FACTORIAL HepG2 Assay for human Liver X Receptor beta (LXRb) (AID 2282981)
Details: HepG2 Attagene TRANS GAL4-LXRb reporter, mRNA
Procedure, shortened: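 In this TRANS format, exogenous chimeric NR-Gal4 protein activity, not endogenous factors, drives reporter expression in transfected human HepG2 cells. Exposure lasted 24 h; reporter mRNA was read by fluorescent capillary electrophoresis.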

Oxysterols receptor LXR-beta (Homo sapiens), sequence (P55055 whole entry, looked up): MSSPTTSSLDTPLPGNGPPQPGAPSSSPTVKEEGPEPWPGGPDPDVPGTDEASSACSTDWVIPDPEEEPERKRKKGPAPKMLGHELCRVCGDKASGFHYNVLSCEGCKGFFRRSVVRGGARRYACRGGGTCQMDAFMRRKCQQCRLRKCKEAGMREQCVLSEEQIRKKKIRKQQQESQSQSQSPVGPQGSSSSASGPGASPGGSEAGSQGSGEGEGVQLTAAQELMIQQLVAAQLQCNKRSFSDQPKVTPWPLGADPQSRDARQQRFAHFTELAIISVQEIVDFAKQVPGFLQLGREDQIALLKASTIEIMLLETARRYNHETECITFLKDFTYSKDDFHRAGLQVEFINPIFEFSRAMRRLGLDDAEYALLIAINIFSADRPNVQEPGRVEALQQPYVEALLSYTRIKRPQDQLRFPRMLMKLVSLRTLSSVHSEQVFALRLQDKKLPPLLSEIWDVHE

Question: Which outcome does the source give for `CC1=Nc2ccc3ccccc3c2C1(C)C` here?
Answer: inactive

Question: With `O=C1CCCC1` as the molecule, how does the outcome read?
Answer: inactive

Question: For `O=S(=O)(O)c1cc(S(=O)(=O)O)c2ccc3c(S(=O)(=O)O)cc(S(=O)(=O)O)c4ccc1c2c43`, which outcome is on record?
Answer: inactive

Question: Which outcome does the source give for `C=C(C)[C@@H]1CCC2=CCC[C@@H](C)[C@]2(C)C1` here?
Answer: inactive

Question: For `CC(=O)OCC(C)OC(C)=O` (configuration not stated), which outcome is on record?
Answer: inactive

Question: For `CNC(=S)N(C)C`, which outcome is on record?
Answer: inactive

Question: Which outcome does the source give for `c1cc(N(CC2CO2)CC2CO2)ccc1OCC1CO1` (configuration not stated) here?
Answer: inactive

Question: For `CC(=O)Nc1nnc(S(N)(=O)=O)s1`, which outcome is on record?
Answer: inactive

Question: With `CC(C)=CCCC(C)C=O` (configuration not stated) as the molecule, how does the outcome read?
Answer: inactive

Question: With `CC1=NC(C)OC1C` (configuration not stated) as the molecule, how does the outcome read?
Answer: inactive

Question: For `N=c1ccn2c(n1)O[C@H]1[C@H](O)[C@@H](CO)O[C@H]12`, which outcome is on record?
Answer: inactive

Question: With `CCCCCCCCCCCCCCCC[N+](C)(C)CC` as the molecule, how does the outcome read?
Answer: inactive

Question: With `CCc1nccnc1C` as the molecule, how does the outcome read?
Answer: inactive

Question: For `FC(F)(F)C(=NOCC1OCCO1)c1ccc(Cl)cc1`, which outcome is on record?
Answer: inactive

Question: With `NC(CO)(CO)CO` as the molecule, how does the outcome read?
Answer: inactive

Question: With `Cc1cc(C)c(C(=O)O)c(C)c1` as the molecule, how does the outcome read?
Answer: inactive

Question: With `CCOC(=O)c1ccc(N(C)C)cc1` as the molecule, how does the outcome read?
Answer: inactive

Question: For `C(=CC=Nc1ccccc1)C=CNc1ccccc1`, which outcome is on record?
Answer: inactive

Molecular target: Hepatocyte nuclear factor 4-alpha (Homo sapiens) (UniProt P41235)
Experiment: ATG_HNF4a_TRANS: Attagene TRANS-FACTORIAL HepG2 Assay for human Hepatocyte Nuclear Factor 4 alpha (HNF4a) (AID 2282982)
Details: HepG2 HNF4a transactivation reporter, mRNA readout
Procedure, shortened: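 Cells used were human HepG2, transiently carrying GAL4-UAS reporter units read out against exogenous NR-GAL4 chimeras. Reporter transcript levels after 24 h dosing were quantified by fluorescent RT-PCR and capillary electrophoresis.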

Hepatocyte nuclear factor 4-alpha (Homo sapiens), sequence (P41235 whole entry, looked up): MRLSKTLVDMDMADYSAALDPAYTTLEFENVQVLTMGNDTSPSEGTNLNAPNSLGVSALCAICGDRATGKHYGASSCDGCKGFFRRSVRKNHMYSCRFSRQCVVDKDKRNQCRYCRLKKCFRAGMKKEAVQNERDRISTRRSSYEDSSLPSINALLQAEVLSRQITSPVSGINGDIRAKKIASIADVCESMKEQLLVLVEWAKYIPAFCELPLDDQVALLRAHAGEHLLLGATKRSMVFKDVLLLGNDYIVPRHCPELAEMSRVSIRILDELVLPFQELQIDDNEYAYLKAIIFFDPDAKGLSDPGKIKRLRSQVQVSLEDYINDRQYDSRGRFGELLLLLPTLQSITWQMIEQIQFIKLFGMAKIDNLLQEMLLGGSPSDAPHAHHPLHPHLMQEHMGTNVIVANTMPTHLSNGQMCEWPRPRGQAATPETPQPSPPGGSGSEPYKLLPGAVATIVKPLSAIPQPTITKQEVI

Question: Which outcome does the source give for `CCCCC(CC)COCC1CO1` (configuration not stated) here?
Answer: inactive

Question: Which outcome does the source give for `CC(=O)C=CC1C(C)=CCC(C)C1(C)C` (configuration not stated) here?
Answer: inactive

Question: For `c1ccc2c(c1)ccc1ncccc12`, which outcome is on record?
Answer: inactive

Question: For `CC1=Nc2ccc3ccccc3c2C1(C)C`, which outcome is on record?
Answer: inactive

Question: With `O=S(=O)(O)c1cc(S(=O)(=O)O)c2ccc3c(S(=O)(=O)O)cc(S(=O)(=O)O)c4ccc1c2c43` as the molecule, how does the outcome read?
Answer: inactive

Question: For `CC(C)C(=O)C(C)C`, which outcome is on record?
Answer: inactive

Question: With `CC(=O)OCC(C)OC(C)=O` (configuration not stated) as the molecule, how does the outcome read?
Answer: inactive

Question: With `CNC(=S)N(C)C` as the molecule, how does the outcome read?
Answer: inactive

Question: For `CCCCCCCCC(=O)OCC`, which outcome is on record?
Answer: inactive

Question: For `C=C(C)C(=O)OCCOc1ccccc1`, which outcome is on record?
Answer: inactive

Question: With `c1cc(N(CC2CO2)CC2CO2)ccc1OCC1CO1` (configuration not stated) as the molecule, how does the outcome read?
Answer: inactive

Question: With `CC(C)=CCCC(C)C=O` (configuration not stated) as the molecule, how does the outcome read?
Answer: inactive

Question: With `CC1=NC(C)OC1C` (configuration not stated) as the molecule, how does the outcome read?
Answer: inactive

Question: Which AC50 does the source give for `CCCCCCCCCCCCCCCC[N+](C)(C)CC` here?
Answer: 11 µM (active)

Question: For `OCCCS`, which outcome is on record?
Answer: inactive

Question: For `CCOC(=O)c1ccc(N(C)C)cc1`, which outcome is on record?
Answer: inactive

Question: Which outcome does the source give for `O=Nc1ccc(O)cc1` here?
Answer: inactive

Question: With `COCc1c(C(C)C)nc(C(C)C)c(/C=C/[C@@H](O)C[C@@H](O)CC(=O)O)c1-c1ccc(F)cc1` as the molecule, how does the outcome read?
Answer: inactive

Question: For `SCCc1cnccn1`, which outcome is on record?
Answer: inactive

Tested on: not listed separately
Experiment: ATG_M_06_TRANS: Attagene TRANS-FACTORIAL HepG2 Assay for M06 Transcription Factor (Internal Marker) (AID 2282983)
Details: HepG2 Attagene TRANS M06 internal marker reporter
Procedure, shortened: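 Internal-marker background readout from a multiplexed TRANS reporter system in HepG2; 24 h dosing; mRNA induction quantified by RT-PCR plus capillary electrophoresis fluorescence; DMSO as negative control and baseline.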

Question: For `O=[N+]([O-])c1ccc(CO)cc1`, which outcome is on record?
Answer: inactive

Question: With `CCCCC(CC)COCC1CO1` (configuration not stated) as the molecule, how does the outcome read?
Answer: inactive

Question: Which outcome does the source give for `c1cc(C(c2ccc(OCC3CO3)cc2)C(c2ccc(OCC3CO3)cc2)c2ccc(OCC3CO3)cc2)ccc1OCC1CO1` (configuration not stated) here?
Answer: inactive

Question: With `CC(=O)C=CC1C(C)=CCC(C)C1(C)C` (configuration not stated) as the molecule, how does the outcome read?
Answer: inactive

Question: With `c1ccc2c(c1)ccc1ncccc12` as the molecule, how does the outcome read?
Answer: inactive

Question: For `O=S(=O)(O)c1cc(S(=O)(=O)O)c2ccc3c(S(=O)(=O)O)cc(S(=O)(=O)O)c4ccc1c2c43`, which outcome is on record?
Answer: inactive

Question: Which outcome does the source give for `C=C(C)[C@@H]1CCC2=CCC[C@@H](C)[C@]2(C)C1` here?
Answer: inactive

Question: For `COC(=O)c1cc(Cl)ccc1[N+](=O)[O-]`, which outcome is on record?
Answer: inactive

Question: Which outcome does the source give for `CC(C)C(=O)C(C)C` here?
Answer: inactive

Question: With `CC(=O)OCC(C)OC(C)=O` (configuration not stated) as the molecule, how does the outcome read?
Answer: inactive

Question: With `CCCCCCCCCCCSCC(=O)O` as the molecule, how does the outcome read?
Answer: inactive

Question: With `C=C(C)C(=O)OCCOc1ccccc1` as the molecule, how does the outcome read?
Answer: inactive

Question: For `c1cc(N(CC2CO2)CC2CO2)ccc1OCC1CO1` (configuration not stated), which outcome is on record?
Answer: inactive

Question: Which outcome does the source give for `CC(=O)Nc1nnc(S(N)(=O)=O)s1` here?
Answer: inactive

Question: Which outcome does the source give for `OC1CCCCCCCCCCC1` here?
Answer: inactive

Question: For `CCCCCCCCCCCCCCCC[N+](C)(C)CC`, which outcome is on record?
Answer: inactive

Question: Which outcome does the source give for `CCc1nccnc1C` here?
Answer: inactive

Question: Which outcome does the source give for `FC(F)(F)C(=NOCC1OCCO1)c1ccc(Cl)cc1` here?
Answer: inactive

Question: Which outcome does the source give for `NC(CO)(CO)CO` here?
Answer: inactive

Question: With `Cc1cc(C)c(C(=O)O)c(C)c1` as the molecule, how does the outcome read?
Answer: inactive

Question: Which outcome does the source give for `O=C1CCCCCCCCCCC(=O)OCCO1` here?
Answer: inactive

Question: With `O=Nc1ccc(O)cc1` as the molecule, how does the outcome read?
Answer: inactive

Question: For `C(=CC=Nc1ccccc1)C=CNc1ccccc1`, which outcome is on record?
Answer: inactive

Question: Which outcome does the source give for `COCc1c(C(C)C)nc(C(C)C)c(/C=C/[C@@H](O)C[C@@H](O)CC(=O)O)c1-c1ccc(F)cc1` here?
Answer: inactive

Question: Which outcome does the source give for `SCCc1cnccn1` here?
Answer: inactive

From PubChem BioAssay (EPA / NIEHS)
